19 compounds from PubChem BioAssay can be followed below.

As a reminder, the inhibition is the change of the read-out against control, counted positive when it falls.

The nature of assay [1]: antimalarial activity against Dd2 strain (AID 2302;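 active means growth inhibition above 50% at the single 2 µM test dose, taken to imply half-maximal potency below 2 µM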;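 further: 0% = DMSO untreated growth and 100% = chloroquine plus artemisinin killed control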). To be noted: P. falciparum Dd2 in RBCs, LDH growth readout, 72 h; at 2 µM; hits give high values.
The nature of assay [2]: HepG2 cytotoxicity, primary screen, cytotoxicity control for P. falciparum antimalarial project, cell-based, ATP luminescence (AID 2303;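 active means inhibition above 50%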;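 further: 0% = DMSO wells and 100% = digitonin-killed cells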). To be noted: HepG2 viability, 24-48 h, at 10 µM, hits give high values.
In assay [3] the target is L-lactate dehydrogenase (Plasmodium falciparum (isolate CDC / Honduras)) (UniProt Q27743). Kind of assay: PfLDH activity inhibition – cell lysate, 3D7 strain, counter-screen for P. falciparum growth inhibition project (AID 2304).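 Further: 0% = vehicle and 100% = reference inhibitor.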 To be noted: P. falciparum 3D7 crude extract, LDH APAD/NBT absorbance; at 2 µM; hits give high values. A general note: Counterscreens check selectivity or assay interference.
Sequence of L-lactate dehydrogenase (Plasmodium falciparum (isolate CDC / Honduras)) (Q27743 whole entry, looked up): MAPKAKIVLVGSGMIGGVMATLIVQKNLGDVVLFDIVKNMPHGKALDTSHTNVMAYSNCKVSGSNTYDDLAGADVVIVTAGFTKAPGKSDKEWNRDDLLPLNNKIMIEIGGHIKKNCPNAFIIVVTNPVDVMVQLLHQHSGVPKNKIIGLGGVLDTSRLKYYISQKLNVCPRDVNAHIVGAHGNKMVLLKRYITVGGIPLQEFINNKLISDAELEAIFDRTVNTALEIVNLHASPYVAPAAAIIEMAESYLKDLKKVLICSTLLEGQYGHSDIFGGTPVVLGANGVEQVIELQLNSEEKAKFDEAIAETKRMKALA

A short description of assay [4]: inhibition of 3D7 malaria parasite growth – strain 3D7 (AID 2306).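 Further: 0% = DMSO wells and 100% = chloroquine plus artemisinin control wells.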 To be noted: P. falciparum 3D7 erythrocytic growth, LDH absorbance, 72 h; at 2 µM; hits give high values.
Assay [5] has as its target Calcium-dependent protein kinase 1 (Plasmodium falciparum (isolate 3D7)) (UniProt P62344). Kind of assay: PfCDPK1 kinase inhibitors, biochemical, TCAMS library (AID 1159585; cut-off not given, nearly all actives have IC50 up to about 0.98 µM;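 further: inhibitors leave more ATP so luminescence rises with inhibition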). To be noted: recombinant PfCDPK1, Kinase-Glo ATP depletion luminescence. For orientation: In Kinase-Glo more light means more ATP remaining.
The target in assay [6] is Plasmodium falciparum protein kinase 6 (PK6, PF3D7_1337100) (UniProt Q8IDW1). Kind of assay: PfPK6 kinase inhibitors, biochemical, TCAMS library (AID 1159586). The following applies: recombinant PfPK6, Kinase-Glo ATP depletion luminescence.
Sequence of Plasmodium falciparum protein kinase 6 (PK6, PF3D7_1337100) (Q8IDW1 1-305): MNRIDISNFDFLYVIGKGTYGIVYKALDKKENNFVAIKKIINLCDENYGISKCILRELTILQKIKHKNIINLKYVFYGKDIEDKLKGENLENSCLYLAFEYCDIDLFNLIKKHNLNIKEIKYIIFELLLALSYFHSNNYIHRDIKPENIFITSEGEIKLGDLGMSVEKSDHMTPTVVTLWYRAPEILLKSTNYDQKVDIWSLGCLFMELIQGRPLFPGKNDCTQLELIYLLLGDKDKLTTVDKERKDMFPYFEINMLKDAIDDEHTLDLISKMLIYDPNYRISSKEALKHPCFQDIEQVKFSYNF
Assay [7] addresses Protein kinase 7 (PK7), Plasmodium falciparum 3D7 (PF3D7_0213400) (UniProt Q7YTF7). Briefly: inhibition of Plasmodium PK7 catalytic activity – biochemical, TCAMS antimalarial set, Kinase-Glo luminescence (AID 1159587). To be noted: recombinant PfPK7, Kinase-Glo ATP depletion luminescence.
Assay [8] has as its target Calcium-dependent protein kinase 4 (Plasmodium falciparum (isolate 3D7)) (UniProt Q8IBS5). Kind of assay: PfCDPK4 kinase inhibitors, biochemical, TCAMS library (AID 1159588; cut-off not given, nearly all actives have IC50 up to about 0.91 µM). To be noted: recombinant PfCDPK4, Kinase-Glo ATP depletion luminescence.

Unmarked numbers belong to inactive results. For some assays here: Results with a measured potency or affinity are listed apart. Activity calls are given as the source filed them. Unless noted, how the calls were made is not given here.

Sequence of Calcium-dependent protein kinase 4 (Plasmodium falciparum (isolate 3D7)) (Q8IBS5 whole entry, looked up): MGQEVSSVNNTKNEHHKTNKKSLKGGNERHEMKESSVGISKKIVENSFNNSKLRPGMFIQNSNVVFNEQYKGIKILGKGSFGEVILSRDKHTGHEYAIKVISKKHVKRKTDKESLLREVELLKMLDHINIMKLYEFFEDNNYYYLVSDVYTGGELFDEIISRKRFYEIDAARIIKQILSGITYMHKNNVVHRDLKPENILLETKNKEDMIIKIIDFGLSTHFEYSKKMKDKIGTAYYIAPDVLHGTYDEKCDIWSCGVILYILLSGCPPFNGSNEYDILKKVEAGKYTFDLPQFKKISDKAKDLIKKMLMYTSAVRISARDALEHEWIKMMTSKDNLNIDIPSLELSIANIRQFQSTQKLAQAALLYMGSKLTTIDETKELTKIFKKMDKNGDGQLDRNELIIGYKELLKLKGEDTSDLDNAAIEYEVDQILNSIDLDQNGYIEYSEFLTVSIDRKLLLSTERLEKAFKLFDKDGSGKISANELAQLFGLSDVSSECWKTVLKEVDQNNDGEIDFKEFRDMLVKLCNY
Sequence of Calcium-dependent protein kinase 1 (Plasmodium falciparum (isolate 3D7)) (P62344 whole entry, looked up): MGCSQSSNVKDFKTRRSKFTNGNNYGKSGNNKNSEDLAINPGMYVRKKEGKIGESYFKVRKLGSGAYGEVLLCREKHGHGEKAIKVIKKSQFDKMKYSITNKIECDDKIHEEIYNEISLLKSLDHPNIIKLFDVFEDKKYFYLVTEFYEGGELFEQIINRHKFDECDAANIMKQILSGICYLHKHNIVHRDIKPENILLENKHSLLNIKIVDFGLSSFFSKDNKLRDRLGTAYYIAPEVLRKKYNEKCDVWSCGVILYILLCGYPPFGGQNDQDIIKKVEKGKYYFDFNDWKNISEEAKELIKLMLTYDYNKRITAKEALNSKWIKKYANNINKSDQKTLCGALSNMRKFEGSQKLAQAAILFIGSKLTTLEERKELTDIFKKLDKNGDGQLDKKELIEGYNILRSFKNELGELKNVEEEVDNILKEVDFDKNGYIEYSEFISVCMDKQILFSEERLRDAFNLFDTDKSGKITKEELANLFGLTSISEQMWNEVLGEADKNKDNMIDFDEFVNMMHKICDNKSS
Sequence of Protein kinase 7 (PK7), Plasmodium falciparum 3D7 (PF3D7_0213400) (Q7YTF7 1-343): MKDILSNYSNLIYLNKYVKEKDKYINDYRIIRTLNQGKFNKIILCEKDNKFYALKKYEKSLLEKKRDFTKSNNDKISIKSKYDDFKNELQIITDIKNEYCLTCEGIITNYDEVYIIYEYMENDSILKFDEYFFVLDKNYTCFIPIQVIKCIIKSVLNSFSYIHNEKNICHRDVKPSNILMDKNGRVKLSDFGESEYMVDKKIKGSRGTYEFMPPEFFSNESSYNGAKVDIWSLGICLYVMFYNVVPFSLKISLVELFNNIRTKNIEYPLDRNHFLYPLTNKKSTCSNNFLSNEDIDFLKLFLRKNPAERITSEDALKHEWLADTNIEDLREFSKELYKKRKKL

`O=c1cc(NCCCNCc2sc(Br)c(Br)c2Br)[nH]c2ccccc12`: the growth inhibition in assay [1] was 38%; in assay [4], 90% (active). The inhibition in assay [2] is 0%; in assay [3] it was 5%. In addition, the outcome in assay [5], in assay [6], in assay [7] and in assay [8] was inactive.
For `CC(=O)c1ccc(N2CCN(CCC3(c4ccc(Cl)c(Cl)c4)COCN(C(=O)c4ccccc4)C3)CC2)cc1` (configuration not stated), the growth inhibition is 95% (active) in assay [1] and 88% (active) in assay [4]. The inhibition in assay [2] is 12%; in assay [3], 5%. For the same compound, the outcome in assay [5], in assay [6], in assay [7] and in assay [8] was inactive.
Consider `COc1cc(C(=O)N2CCOC(CCN3CCC(c4ccc(Cl)cc4)CC3)(c3ccc(Cl)c(Cl)c3)C2)cc(OC)c1OC` (configuration not stated), for which the growth inhibition in assay [1] was 80% (active); in assay [4] it was 91% (active). Further, the inhibition was 44% in assay [2] and 6% in assay [3]. Besides, the result in assay [5], in assay [6], in assay [7] and in assay [8] was inactive.
Regarding `O=C(/C=C/c1ccccc1Cl)Nc1ccc(Br)c(OCCN2CCCCC2)c1`, the growth inhibition in assay [1] is 25%; in assay [4], 99% (active). For the same compound, the figures for the inhibition in assay [2] and in assay [3] were 11% and -4%, respectively. For the same compound, the outcome in assay [5], in assay [6], in assay [7] and in assay [8] was inactive.
Regarding `Cc1nn(-c2ccccc2)nc1C(=O)N(Cc1ccc(-c2ccc(CNCCc3ccc(S(C)(=O)=O)cc3)cn2)cc1)C(C)CN(C)C` (configuration not stated), the growth inhibition was 87% (active) in assay [1] and 101% (active) in assay [4]. Also, the inhibition in assay [2] is 25%; in assay [3], -8%. Further, the result in assay [5], in assay [6], in assay [7] and in assay [8] was inactive.
In the case of `C[C@@H]1CCC[C@H](C)N1C[C@@H](O)CNS(=O)(=O)c1cccc(C(F)(F)F)c1`, the growth inhibition in assay [1] is 2%; in assay [4] it was 99% (active). Besides, the figures for the inhibition in assay [2] and in assay [3] were 4% and -4%, respectively. Also, the outcome in assay [5], in assay [6], in assay [7] and in assay [8] was inactive.
With `Cc1ccc(C2(CN3CCC(NC(=O)c4[nH]ncc4Cl)CC3)CCCCC2)cc1`, the growth inhibition in assay [1] is 96% (active); in assay [4] it was 97% (active). Also, the inhibition is -11% in assay [2] and -3% in assay [3]. For the same compound, the outcome in assay [5], in assay [6], in assay [7] and in assay [8] was inactive.
With `COc1cccc(CN(C(=O)Nc2ccccc2F)[C@H]2C[C@H]3C(=O)Nc4cc(F)ccc4C(=O)N3C2)c1`, the growth inhibition in assay [1] was 75% (active); in assay [4], 93% (active). For the same compound, the inhibition in assay [2] was -7%; in assay [3], 3%. The outcome in assay [5], in assay [6], in assay [7] and in assay [8] was inactive.
As to `Cc1cccc2[nH]c(-c3ccc(-c4ccc(NC(=O)CN5CCN(C)CC5)cc4)cc3)nc12`, the growth inhibition is 83% (active) in assay [1] and 100% (active) in assay [4]. The figures for the inhibition in assay [2] and in assay [3] were 29% and 1%, respectively. In addition, the outcome in assay [5], in assay [6], in assay [7] and in assay [8] was inactive.
For the compound `COc1ccc(Cl)cc1N1CCN(CCCNC(=O)c2ccc(-c3nc4cc(Cl)c(F)cc4[nH]3)s2)CC1`, the growth inhibition in assay [1] is 98% (active); in assay [4] it was 101% (active). For the same compound, the inhibition in assay [2] is 12%; in assay [3] it was 4%. The outcome in assay [5], in assay [6], in assay [7] and in assay [8] was inactive.
Take `NC(N)=NN=CC(=O)Nc1ccc(Br)cc1`: the figures for the growth inhibition in assay [1] and in assay [4] were 1% and 100% (active), respectively. The inhibition in assay [2] was 5%; in assay [3], 0%. In addition, the result in assay [5], in assay [6], in assay [7] and in assay [8] was inactive.
With `COC(=O)c1cc2cccc(NC[C@@H](C)NC[C@H](O)c3cccc(Cl)c3)c2[nH]1`, the growth inhibition is 99% (active) in assay [1] and 98% (active) in assay [4]. The inhibition was -8% in assay [2] and -3% in assay [3]. The result in assay [5], in assay [6], in assay [7] and in assay [8] was inactive.
For `CC(C)N(Cc1ccccc1)C(=O)CN1C(=O)COc2ccc(S(=O)(=O)N3CCCCCC3)cc21`, the growth inhibition in assay [1] and in assay [4] was 99% (active) throughout. The inhibition in assay [2] is -11%; in assay [3], -3%. The result in assay [5], in assay [6], in assay [7] and in assay [8] was inactive.
Take `Cc1ccc(Nc2nc(NN=Cc3cc4c(cc3Br)OCO4)nc(Nc3ccc([N+](=O)[O-])cc3)n2)cc1C`: the growth inhibition was 89% (active) in assay [1] and 100% (active) in assay [4]. Also, the inhibition in assay [2] was 23%; in assay [3], -2%. Further, the result in assay [5], in assay [6], in assay [7] and in assay [8] was inactive.
As for `CCOc1ccc2nc(C)cc(NN=Cc3cccnc3)c2c1`, the growth inhibition in assay [1] was 100% (active); in assay [4] it was 102% (active). In addition, the inhibition is 18% in assay [2] and 1% in assay [3]. For the same compound, the result in assay [5], in assay [6], in assay [7] and in assay [8] was inactive.
For the compound `CCOC(=O)C(=CNc1ccc(Cc2cnc(N)nc2N)cc1CC)C(=O)OCC`, the growth inhibition is 7% in assay [1] and 87% (active) in assay [4]. For the same compound, the figures for the inhibition in assay [2] and in assay [3] were 47% and 1%, respectively. Also, the result in assay [5], in assay [6], in assay [7] and in assay [8] was inactive.
Consider `O=C(NCCc1ccccc1)N(Cc1ccc(-c2cccc(CN3CCNCC3)c2)cc1)C1CCN(Cc2ccccc2)CC1`, for which the growth inhibition in assay [1] is 29%; in assay [4], 90% (active). Moreover, the inhibition is 27% in assay [2] and -1% in assay [3]. The outcome in assay [5], in assay [6], in assay [7] and in assay [8] was inactive.
Regarding `CC[C@H](C)CNC(=O)c1ccnc(-c2cccc(CN3CCC(N4CCCC4)CC3)c2)c1`, the growth inhibition was 12% in assay [1] and 97% (active) in assay [4]. The inhibition in assay [2] was -8%; in assay [3] it was -2%. Moreover, the result in assay [5], in assay [6], in assay [7] and in assay [8] was inactive.
On to `Cc1nc(C)c(CC(=O)Nc2cccc(-c3cccc(-c4nc5c(C)cccc5[nH]4)c3)c2)s1`, for which the results for the growth inhibition in assay [1] and in assay [4] were 35% and 92% (active), respectively. Besides, the values for the inhibition in assay [2] and in assay [3] were 43% and -6%, respectively. Besides, the outcome in assay [5], in assay [6], in assay [7] and in assay [8] was inactive.
